Laboratory results published in the supplement of paper PMC10849652.
About 7,900 targets were measured; listed, in parts, are those with a hit and a random draw of the rest. About 0.6% of all pairs of compound and target were hits.

Compound: CC(C)C[C@@H](C=O)NC(=O)[C@H](CC(C)C)NC(=O)[C@H](CC(C)C)NC(=O)OCc1ccccc1
Test: log2 fold change, soluble protein after heating vs DMSO (PISA); higher = thermal stabilisation; K562 cells, 10 uM, 30 min; active = over 0.2 and 3.5 SD of the protein, either way, in both replicates (recomputed)
Outline: (§1)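 For each measurement, 10 μM compound was applied for 30 min to K562 cells at 2×10^6 cells/mL. Aliquots were heated for 3 min across 48°C-58°C, pooled, and extracted in PBS with 0.5% NP-40 at 4°C; the supernatant after 21,000xg for 90 min was soluble protein. This was quantified by TMTpro 16plex LC-MS/MS with channel sums equalised, and thermal stability was reported relative to control samples from duplicates, on a log2 fold-change scale.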

Sequence of UniProt P50213 (P50213 whole entry, looked up): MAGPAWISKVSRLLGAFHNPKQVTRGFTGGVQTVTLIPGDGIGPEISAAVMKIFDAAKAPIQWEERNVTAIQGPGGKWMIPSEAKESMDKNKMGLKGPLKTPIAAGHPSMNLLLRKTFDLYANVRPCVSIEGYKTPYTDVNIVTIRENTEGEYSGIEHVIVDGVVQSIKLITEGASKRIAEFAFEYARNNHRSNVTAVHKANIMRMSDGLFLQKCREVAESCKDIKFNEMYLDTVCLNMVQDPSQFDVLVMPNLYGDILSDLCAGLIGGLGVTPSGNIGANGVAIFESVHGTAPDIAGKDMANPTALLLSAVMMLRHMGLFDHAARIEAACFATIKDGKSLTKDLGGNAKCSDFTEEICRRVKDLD
Sequence of UniProt P02008 (P02008 whole entry, looked up): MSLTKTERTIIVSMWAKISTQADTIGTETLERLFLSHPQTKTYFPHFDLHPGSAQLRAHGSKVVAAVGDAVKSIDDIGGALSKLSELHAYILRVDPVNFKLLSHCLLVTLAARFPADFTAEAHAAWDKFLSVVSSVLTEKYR
Sequence of UniProt Q12894 (Q12894 whole entry, looked up): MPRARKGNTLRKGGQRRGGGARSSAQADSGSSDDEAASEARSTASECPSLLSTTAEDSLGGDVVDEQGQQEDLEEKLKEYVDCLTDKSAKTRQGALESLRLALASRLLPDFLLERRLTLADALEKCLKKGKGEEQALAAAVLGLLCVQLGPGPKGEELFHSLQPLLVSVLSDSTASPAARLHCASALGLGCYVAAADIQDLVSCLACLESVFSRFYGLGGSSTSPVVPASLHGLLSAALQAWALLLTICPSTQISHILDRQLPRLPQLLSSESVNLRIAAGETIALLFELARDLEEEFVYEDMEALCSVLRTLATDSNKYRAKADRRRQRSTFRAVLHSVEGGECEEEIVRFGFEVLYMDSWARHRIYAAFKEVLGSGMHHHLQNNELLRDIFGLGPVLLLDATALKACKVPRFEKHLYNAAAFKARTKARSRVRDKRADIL
Sequence of UniProt Q14527 (Q14527 whole entry, looked up): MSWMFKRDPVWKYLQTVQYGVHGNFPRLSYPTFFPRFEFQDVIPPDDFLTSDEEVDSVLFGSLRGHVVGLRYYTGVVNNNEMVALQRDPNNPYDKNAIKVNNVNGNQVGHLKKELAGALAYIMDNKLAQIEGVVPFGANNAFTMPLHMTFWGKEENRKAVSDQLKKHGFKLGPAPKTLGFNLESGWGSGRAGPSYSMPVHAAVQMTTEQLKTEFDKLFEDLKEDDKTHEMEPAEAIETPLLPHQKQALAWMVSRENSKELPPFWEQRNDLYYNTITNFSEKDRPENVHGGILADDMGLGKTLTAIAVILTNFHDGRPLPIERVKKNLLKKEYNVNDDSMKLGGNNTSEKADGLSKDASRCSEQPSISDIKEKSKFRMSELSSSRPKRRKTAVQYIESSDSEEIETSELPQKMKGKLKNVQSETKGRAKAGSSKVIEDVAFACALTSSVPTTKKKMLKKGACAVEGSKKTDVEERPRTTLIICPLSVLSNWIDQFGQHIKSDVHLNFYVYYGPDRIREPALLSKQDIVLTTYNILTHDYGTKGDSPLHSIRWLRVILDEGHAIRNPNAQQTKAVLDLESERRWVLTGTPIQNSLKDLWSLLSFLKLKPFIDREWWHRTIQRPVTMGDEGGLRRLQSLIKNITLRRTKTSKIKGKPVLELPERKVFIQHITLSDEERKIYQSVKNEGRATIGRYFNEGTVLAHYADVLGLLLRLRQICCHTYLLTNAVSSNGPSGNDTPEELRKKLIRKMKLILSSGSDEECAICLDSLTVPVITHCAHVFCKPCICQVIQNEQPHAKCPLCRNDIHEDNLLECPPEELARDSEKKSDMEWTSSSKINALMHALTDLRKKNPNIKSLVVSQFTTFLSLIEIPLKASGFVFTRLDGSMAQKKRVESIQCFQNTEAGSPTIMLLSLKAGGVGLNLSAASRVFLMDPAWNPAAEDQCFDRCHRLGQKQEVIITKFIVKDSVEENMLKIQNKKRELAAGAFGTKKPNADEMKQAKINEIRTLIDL
Sequence of UniProt P49841 (P49841 whole entry, looked up): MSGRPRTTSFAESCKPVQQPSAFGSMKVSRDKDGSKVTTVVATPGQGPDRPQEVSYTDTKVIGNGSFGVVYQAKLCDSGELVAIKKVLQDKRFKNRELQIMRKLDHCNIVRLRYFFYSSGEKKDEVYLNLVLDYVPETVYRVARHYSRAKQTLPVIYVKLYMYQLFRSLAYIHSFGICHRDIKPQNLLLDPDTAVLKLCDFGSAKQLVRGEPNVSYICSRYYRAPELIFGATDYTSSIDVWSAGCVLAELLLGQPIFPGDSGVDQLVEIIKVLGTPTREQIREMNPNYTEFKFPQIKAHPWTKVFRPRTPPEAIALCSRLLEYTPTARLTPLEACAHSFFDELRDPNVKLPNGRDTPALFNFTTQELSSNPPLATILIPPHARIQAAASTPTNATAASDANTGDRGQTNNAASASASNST
Sequence of UniProt P0CL80 (P0CL80 whole entry, looked up): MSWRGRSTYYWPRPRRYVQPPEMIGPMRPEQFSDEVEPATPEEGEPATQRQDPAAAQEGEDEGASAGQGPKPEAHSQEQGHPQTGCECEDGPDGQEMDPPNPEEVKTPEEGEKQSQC
Sequence of UniProt P29083 (P29083 whole entry, looked up): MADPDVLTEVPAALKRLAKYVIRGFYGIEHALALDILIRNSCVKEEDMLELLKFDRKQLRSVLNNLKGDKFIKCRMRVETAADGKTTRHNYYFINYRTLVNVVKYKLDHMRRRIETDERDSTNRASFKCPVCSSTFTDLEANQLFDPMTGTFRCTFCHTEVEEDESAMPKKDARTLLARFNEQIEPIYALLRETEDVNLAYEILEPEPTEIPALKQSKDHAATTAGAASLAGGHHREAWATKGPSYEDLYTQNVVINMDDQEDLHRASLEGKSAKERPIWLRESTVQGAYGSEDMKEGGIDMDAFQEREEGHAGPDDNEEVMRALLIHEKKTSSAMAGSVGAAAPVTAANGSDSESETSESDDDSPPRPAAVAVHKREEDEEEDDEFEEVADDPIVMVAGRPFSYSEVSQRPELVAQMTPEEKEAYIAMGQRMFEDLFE
Sequence of UniProt P52597 (P52597 whole entry, looked up): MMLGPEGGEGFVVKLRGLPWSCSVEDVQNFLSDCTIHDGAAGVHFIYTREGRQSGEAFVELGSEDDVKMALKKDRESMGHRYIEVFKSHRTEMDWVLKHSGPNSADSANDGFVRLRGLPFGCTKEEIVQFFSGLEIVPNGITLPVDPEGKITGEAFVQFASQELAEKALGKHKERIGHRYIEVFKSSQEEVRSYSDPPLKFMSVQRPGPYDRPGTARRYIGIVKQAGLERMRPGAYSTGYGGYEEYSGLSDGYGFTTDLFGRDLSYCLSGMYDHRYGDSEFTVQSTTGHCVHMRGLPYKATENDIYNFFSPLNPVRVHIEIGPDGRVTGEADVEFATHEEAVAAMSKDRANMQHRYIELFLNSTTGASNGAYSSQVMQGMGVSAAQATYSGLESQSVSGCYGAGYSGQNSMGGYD
Sequence of UniProt Q86UL3 (Q86UL3 whole entry, looked up): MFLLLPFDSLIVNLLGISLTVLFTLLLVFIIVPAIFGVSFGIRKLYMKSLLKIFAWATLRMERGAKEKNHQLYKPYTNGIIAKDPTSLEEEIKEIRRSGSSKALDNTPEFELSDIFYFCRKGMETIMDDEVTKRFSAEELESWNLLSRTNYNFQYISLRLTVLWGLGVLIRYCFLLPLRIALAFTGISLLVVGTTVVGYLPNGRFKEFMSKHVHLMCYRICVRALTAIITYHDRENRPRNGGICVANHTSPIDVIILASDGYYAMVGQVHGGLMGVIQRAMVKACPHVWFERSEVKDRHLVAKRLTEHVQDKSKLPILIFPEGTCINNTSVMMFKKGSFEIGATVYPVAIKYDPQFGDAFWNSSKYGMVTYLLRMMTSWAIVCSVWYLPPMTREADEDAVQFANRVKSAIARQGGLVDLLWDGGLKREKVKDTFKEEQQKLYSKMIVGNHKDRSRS
Sequence of UniProt P62879 (P62879 whole entry, looked up): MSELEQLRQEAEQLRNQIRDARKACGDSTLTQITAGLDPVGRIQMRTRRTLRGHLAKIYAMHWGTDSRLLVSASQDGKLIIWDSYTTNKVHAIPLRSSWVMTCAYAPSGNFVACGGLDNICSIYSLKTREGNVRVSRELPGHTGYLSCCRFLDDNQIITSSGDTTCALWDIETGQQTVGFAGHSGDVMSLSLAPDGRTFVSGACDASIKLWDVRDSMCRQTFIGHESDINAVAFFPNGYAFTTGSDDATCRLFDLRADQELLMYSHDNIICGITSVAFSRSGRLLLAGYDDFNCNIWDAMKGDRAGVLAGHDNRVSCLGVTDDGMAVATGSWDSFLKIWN
Sequence of UniProt Q96JB3 (Q96JB3 whole entry, looked up): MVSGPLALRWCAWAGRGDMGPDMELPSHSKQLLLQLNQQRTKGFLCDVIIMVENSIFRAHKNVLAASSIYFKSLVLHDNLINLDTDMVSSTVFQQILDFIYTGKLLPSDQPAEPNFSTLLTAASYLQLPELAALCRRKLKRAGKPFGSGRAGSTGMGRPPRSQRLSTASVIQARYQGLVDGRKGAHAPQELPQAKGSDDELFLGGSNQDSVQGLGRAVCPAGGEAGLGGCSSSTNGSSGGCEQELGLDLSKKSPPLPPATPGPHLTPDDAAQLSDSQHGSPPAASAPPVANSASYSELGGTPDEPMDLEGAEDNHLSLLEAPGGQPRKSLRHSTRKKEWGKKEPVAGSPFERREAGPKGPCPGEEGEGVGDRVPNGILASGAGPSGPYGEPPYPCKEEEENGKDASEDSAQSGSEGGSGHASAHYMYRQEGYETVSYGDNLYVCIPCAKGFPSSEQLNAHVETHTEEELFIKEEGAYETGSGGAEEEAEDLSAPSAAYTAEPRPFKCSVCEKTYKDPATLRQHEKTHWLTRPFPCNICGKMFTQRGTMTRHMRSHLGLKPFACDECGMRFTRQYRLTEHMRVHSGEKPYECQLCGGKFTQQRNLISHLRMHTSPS
Sequence of UniProt P63218 (P63218 whole entry, looked up): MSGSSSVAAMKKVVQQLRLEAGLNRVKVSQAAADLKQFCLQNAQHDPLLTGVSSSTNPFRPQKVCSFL

log2 fold change, inactive:
HMGB3 (UniProt O15347) 0.001, HNRNPUL1 (UniProt Q9BUJ2) 0.035, FANCD2 isoform 1 (UniProt Q9BXW9) -0.266, HOOK3 (UniProt Q86VS8) 0.056, HECTD1 (UniProt Q9ULT8) 0.141, HDGFL2 (UniProt Q7Z4V5) -0.022, GTF2E1 (UniProt P29083) 0.016, IFI30 (UniProt P13284) -0.012, GSK3B isoform 2 (UniProt P49841) -0.031, GIGYF2 (UniProt Q6Y7W6) 0.01, GPAT4 (UniProt Q86UL3) 0.007, HTATIP2 isoform 3 (UniProt Q9BUP3) -0.021, H2AZ1 (UniProt P0C0S5) 0.244, IFRD2 isoform 2 (UniProt Q12894) 0.019, GEMIN5 (UniProt Q8TEQ6) 0.033, HIC2 (UniProt Q96JB3) -0.03, GTF2B (UniProt Q00403) 0.068, IDH3A (UniProt P50213) 0, HNRNPF (UniProt P52597) 0.069, GAGE12F (UniProt P0CL80) 0.019, GDE1 (UniProt Q9NZC3) 0.049, GLB1 (UniProt P16278) 0.062, FASTKD1 (UniProt Q53R41) 0.116, GALNT4 (UniProt Q8N4A0) -0.002, HHEX (UniProt Q03014) 0.189, HPCAL1 (UniProt P37235) -0.015, GNG5 (UniProt P63218) -0.065, GLYR1 (UniProt Q49A26) 0.09, HLTF (UniProt Q14527) 0.109, GTF2E2 (UniProt P29084) 0.075, HADHB (UniProt P55084) -0.106, HBZ (UniProt P02008) -0.019, FBXO42 (UniProt Q6P3S6) 0.011, GALNT11 (UniProt Q8NCW6) 0.038, GNB2 (UniProt P62879) -0.025

Compound: CC(C)N(C[C@H]1O[C@@H](n2cnc3c(N)ncnc32)[C@H](O)[C@@H]1O)[C@H]1C[C@@H](CCc2nc3cc(C(C)(C)C)ccc3[nH]2)C1 [pinometostat]
Test: as above
Outline: as §1

log2 fold change, inactive:
HMGB3 (UniProt O15347) -0.019, HNRNPUL1 (UniProt Q9BUJ2) 0.01, FANCD2 isoform 1 (UniProt Q9BXW9) 0.062, HOOK3 (UniProt Q86VS8) 0.024, HECTD1 (UniProt Q9ULT8) 0.079, HDGFL2 (UniProt Q7Z4V5) -0.051, GTF2E1 (UniProt P29083) -0.046, IFI30 (UniProt P13284) 0.019, GSK3B isoform 2 (UniProt P49841) -0.022, GIGYF2 (UniProt Q6Y7W6) 0.082, GPAT4 (UniProt Q86UL3) -0.029, HTATIP2 isoform 3 (UniProt Q9BUP3) 0.006, H2AZ1 (UniProt P0C0S5) 0.268, IFRD2 isoform 2 (UniProt Q12894) 0.144, GEMIN5 (UniProt Q8TEQ6) 0.043, HIC2 (UniProt Q96JB3) 0.143, GTF2B (UniProt Q00403) 0, IDH3A (UniProt P50213) -0.029, HNRNPF (UniProt P52597) 0.018, GAGE12F (UniProt P0CL80) -0.06, GDE1 (UniProt Q9NZC3) 0.054, GLB1 (UniProt P16278) 0.021, FASTKD1 (UniProt Q53R41) 0.038, GALNT4 (UniProt Q8N4A0) 0.014, HHEX (UniProt Q03014) -0.075, HPCAL1 (UniProt P37235) -0.003, GNG5 (UniProt P63218) -0.072, GLYR1 (UniProt Q49A26) 0.111, HLTF (UniProt Q14527) -0.024, GTF2E2 (UniProt P29084) 0.056, HADHB (UniProt P55084) -0.05, HBZ (UniProt P02008) -0.017, FBXO42 (UniProt Q6P3S6) -0.051, GALNT11 (UniProt Q8NCW6) 0.045, GNB2 (UniProt P62879) 0.016
